The list shows a part of the results. Inconclusive results are not listed. The source made the active and inactive calls. Calls come from the whole dose curve; as a rule, active = well fitted inhibition curve with a large enough effect; inconclusive = small, poorly fitted or top-dose-only effect; inactive = flat fitted curve, though single readings scatter.
test: Cell cycle validation with wells to cells screening paradigm; details: HeLa cell cycle G2/M arrest, Hoechst DNA content imaging
Text: Understanding cell cycle regulation is a critical component in combating various diseases such as cancer. Proper execution of cell cycle activity is essential for processes such as cell growth, DNA replication, and mitosis and surveillance mechanisms function as cell cycle checkpoints at the G1, S, and G2/M phases. Thus, profiling agents which disrupt cancer cell division represents a large effort in oncology-based studies. Compound-induced cell cycle perturbations can be analyzed through changes in specific cell cycle phase markers, such as DNA content, using high content screening. […] Furthermore, recent imaging based studies have performed cell cycle analysis following compound treatment where phenotypic fingerprints for phases of the cell cycle were determined or concentration-response based testing of selected compounds and drugs was used to measure a phenotypic profile in a dose-dependent manner. […]
Reagents: 70% EtOH, Hoechst Stain, PBS Controls: 7.6 uM (final starting concentration) Vinblastine and 38.3 uM (final starting concentration) nocodazole were dispensed into columns 1 and 2, respectively, and titrated 1:2 in DMSO (16-point in duplicate). […] Plates were read on the Acumen eX3 system and concentration response curves were generated after the readings. […]

| SMILES | Potency |
| --- | --- |
| O=c1cc(-c2ccccc2)[nH]c2nc(Cl)ccc12 | 2 µM (active) |
